Most compounds without a hit are left out; they make up all but 6.5% or so of the library.
HepG2 viability = HepG2 cytotoxicity, counter-screen for TGF-b inhibitors | HepG2 CAGA-GFP viability, ATP luminescence, 18 h | Potency, µM (top dose mostly 46.1 µM), inactives show at the top dose activity change, negative = cytotoxicity, actives largely listed as cytotoxic | 410,000 tested, 0.76% active | AID 588856; also: potency is read from the fitted curve at half-maximal effect
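CellTiter-Glo luminescence gave cytotoxicity after 18 hours at 37 degrees C. The cells were HepG2 CAGA-GFP in 1% FBS DMEM, stimulated with 500 pg/mL TGF-beta after compound addition. %Activity was normalised to no-cell wells (complete cell-killing) and DMSO (no toxicity), and curves were fitted and classified.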
HT1080-NT tox = kills 2HG-producing HT-1080-NT fibrosarcoma cells | 360,000 tested, 1.6% active | HT-1080-NT fibrosarcoma viability, CellTiter-Glo ATP luminescence, 48 h | Potency, µM (doses to about 46.1 µM), without a hit: at the highest dose activity, negative = less viability, hits mostly cytotoxic;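 also: NT is the 2HG producing partner of a matched IDH1 knockdown line; potency is read from the fitted curve at half-maximal effect; 0% = DMSO-treated cells and -100% = media-only wells without cells; nearly all actives have a fitted effect of over 55% in size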
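Toxicity toward the 2HG-producing NT line was scored as %Activity, normalised to DMSO and no-cell wells, from CellTiter-Glo luminescence after 48 hours' treatment.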
IL-1B inflam inh = blocks inflammasome-driven IL-1 beta release; THP-1 LPS/ATP IL-1B secretion, AlphaLISA, 16 h; active compounds read low; activity change, % at 57.5 µM; 360,000 tested, 4.7% active; AID 743279; in the data active = activity change below about -50%; inconclusive = mostly about -30% to -49%; also: % is scaled to controls: 0 for no effect and ±100 for the full control effect
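THP-1 cells pretreated 1 hr with compounds (up to 57.5 uM final), then stimulated with LPS (250 ng/mL final) plus ATP (1.25 mM final); secreted IL-1B measured by AlphaLISA after 16 hr, decreased signal indicating inhibition.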
TGFb SMAD3 inh = inhibitors of TGF-b signaling. HepG2 CAGA-GFP TGF-b/SMAD3 reporter, GFP fluorescence, 18 h; TGF-beta stimulated, 500 pg/mL final. Potency, µM (series often up to 46.1 µM), inactives show at the top dose activity, negative = inhibition, actives largely listed as inhibitors. 410,000 tested, 1.2% active; also: potency is read from the fitted curve at half-maximal effect; % is scaled to controls: 0 for no effect and ±100 for the full control effect; nearly all actives have a fitted effect of over 65% in size
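GFP signal (ex488/em500-530) from TGF-beta-stimulated HEPG2 CAGA-GFP cells, 500 pg/mL final, 18 h at 37 degrees C in DMEM plus 1% FBS, normalized to unstimulated and DMSO-stimulated controls.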
Giardia killer = Giardia lamblia killing. 340,000 tested, 0.15% active. AID 540267. activity change, % at 7.66 µM, hits read low. Giardia lamblia trophozoite viability; in the data active = activity change below about -80%; inconclusive = between about -30% and that limit;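 also: parasites exposed to compound for two days anaerobically before the ATP read; % is scaled to controls: 0 for no effect and ±100 for the full control effect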
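Luminescence from cellular ATP indicates surviving trophozoites (100 cells/well) following 48 hrs anaerobic compound treatment at 37 deg C; signal develops 15-30 min at room temperature.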
HT1080 IDH1KD tx = HT-1080 IDH1 knockdown cell toxicity (counter line) | HT-1080 IDH1 knockdown viability, ATP luminescence, 48 h | Potency, µM (series often up to 46.1 µM), for inactives: top-dose activity, negative = toxicity, most hits filed as cytotoxic | 360,000 tested, 2% active;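 also: potency is read from the fitted curve at half-maximal effect; 0% = DMSO wells and -100% = cell-free medium wells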
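Luminescent ATP read-out (CellTiter-Glo, 10 min at room temperature) after 48 h compound exposure at 37 °C gave viability of IDH1-knockdown HT-1080 cells. Activity was normalised to DMSO and cell-free wells, then fitted as concentration-response curves.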
The depositor's hits bear a star; i = inactive; ? = inconclusive; nt = no result given; [ ] = dose if it differs, or a comment. Unless noted, calls follow the shape of the dose curve; as a rule, active = well fitted curve in the direction sought with a large enough effect; inconclusive = small, poorly fitted or top-dose-only effect, or another doubt; inactive = no such curve, though single readings can be large; an effect the other way counts as inactive or inconclusive.

SMILES	HepG2 viability	HT1080-NT tox	IL-1B inflam inh	TGFb SMAD3 inh	Giardia killer	HT1080 IDH1KD tx
C=C(C)COc1ccc(-c2[nH]ncc2Oc2ccccc2OCC)c(O)c1	-89%	?	-63*	?	4	26µM*
Cn1nnc2cc(NC(=O)Nc3ccccc3F)ccc21	-47%	-4%	?	3%	nt	-5%
O=C(Nc1ccc2[nH]c(=O)[nH]c2c1)c1ccc([N+](=O)[O-])o1	-30%	-4%[9.24 µM]	?	11µM*	11	?
COc1cc2ccccc2cc1C(=O)Nc1ccc(N2CCN(C)CC2)cc1	13µM*	?	-3	-14%	23	?
CC1C/C(=C/c2ccncc2)C(=O)/C(=C/c2ccncc2)C1 (configuration not stated)	5.6µM*	?	-84*	5.6µM*	?	3.7µM*
c1csc(-c2nc3ccccn3c2NC2CCCCC2)c1	-1%	-3%	-86*	2%	14	?
O=C(NCCOc1nc(N2CCCCC2)nc(N2CCOCC2)n1)Nc1ccccc1	-2%	-1%	?	0%	-2	4%
COc1cc(/C=C2\SC(=S)N(CCC(=O)Nc3ccccc3)C2=O)cc(OC)c1OC	16%	?	8	23%	8	?
CCCC(C)NC(=S)Nc1cc(C)cc(C)c1 (configuration not stated)	-63%	9%	-3	0%	-20	15%
Cc1cc(C)n(-c2nc3ccccc3nc2N2CCN(c3cccc(C(F)(F)F)c3)CC2)n1	-22%	nt	nt	?	nt	nt
Cc1cc(OCC(=O)OCC(=O)N2CCc3ccccc32)ccc1Cl	-3%	6%	10	-5%	-15	2%
CN(C)CCCN(C(=O)c1ccc(S(=O)(=O)N2CCCC2)cc1)c1nc2c(F)cc(F)cc2s1	-6%	-14%	-6	-7%	19	-6%
CC1(C)COC(c2cc([N+](=O)[O-])ccc2Cl)=N1	-5%	6%	-9	31%	-17	1%[9.24 µM]
COC(=O)C(Cc1ccc(O)cc1)NC(=O)CCNC(=O)c1ccco1 (configuration not stated)	0%	4%	29	0%	-30	2%
CCOC(=O)c1c(NC(=O)COC(=O)Cc2ccccc2[N+](=O)[O-])sc(C(=O)N(C)C)c1C	-11%	-11%	23	0%	-11	-9%
COc1ccc(NC(=O)/C(Cl)=C(/Cl)S(=O)(=O)Cc2ccc(C)cc2)cn1	5.6µM*	23µM*	-119*	?	-3	8.2µM*
Cc1ccccc1S(=O)(=O)Cc1ccc(C(=O)N2CCN(c3cccc(C)c3C)CC2)o1	-17%	5.8µM*	0	?	-5	6.5µM*
O=C(N/N=C/c1cccnc1)c1cc(-c2ccccc2OCc2ccccc2)n[nH]1	-2%	?	-23	-7%	28	?
N#Cc1c(-c2ccccc2)nc(SCc2ccc(Cl)cc2)[nH]c1=O	2%	-21%	-54*	0%	-11	-17%
OCC1(Cc2cccc(C(F)(F)F)c2)CCN(Cc2cc3ccccc3o2)CC1	i	21µM*	-136*	?	5	18µM*
CC(C)(C)NC(=O)C[C@H]1C[C@H](C(=O)N2CCOCC2)[C@@]2(CCC3CCCC3)c3[nH]c4ccc(Cl)cc4c3CCN2C1=O	-28%	?	-60*	?	-26	?
O=C(/C=C/c1cccnc1)c1ccc([N+](=O)[O-])cc1	-37%	?	-21	-4%	42	-25%
N=c1c(S(=O)(=O)c2ccc(Cl)cc2)cc2c(=O)n3ccccc3nc2n1Cc1ccco1	1%	-3%	-12	25%	-9	-16%
CC(=O)Nc1ccc(NC(=O)Cn2nc([N+](=O)[O-])c(Br)c2C)cc1	1%	3%	7	1%	-21	5%
CCCCN(CC)C(=O)CSc1nc2n[nH]c(C)c2c(=N)n1-c1ccc(CC)cc1	-69%	nt	nt	1.4µM*	nt	nt
SMILES	HepG2 viability	HT1080-NT tox	IL-1B inflam inh	TGFb SMAD3 inh	Giardia killer	HT1080 IDH1KD tx
Oc1ccc(CNc2ccccc2F)c2cccnc12	-24%	?	106	7.1µM*	-2	?
O=C1CC(N2CCC(c3nc4ccccc4o3)CC2)C(=O)N1c1ccc(Cl)c(C(F)(F)F)c1 (configuration not stated)	-19%	?	?	-2%	-4	-11%[9.24 µM]
COC(=O)c1ccccc1NC(=O)Cn1c(-c2nonc2N)nc2ccccc21	-2%	0.71µM*	43	-22%	-21	0.32µM*
CCN1CCN(C(=S)Nc2ccccc2Cl)CC1	-58%	3%	-3	-4%	19	7%
Cc1noc(C)c1C(=O)NCc1ccccc1Br	-17%	-3%	-7	-6%	14	?
C[C@@H]1CN([C@@H](C)CO)S(=O)(=O)c2ccc(Br)cc2O[C@H]1CN(C)C(=O)c1cccc(F)c1	-20%	9%	-15	3%	nt	8%
CC12CCC(=O)N1C(C(=O)NCCN1C(=O)S/C(=C\c3ccc(F)cc3)C1=O)CS2 (configuration not stated)	-42%	1%	-63*	-19%	21	2%
CN(C)CCN(C(=O)c1ccc2c(c1)OCCO2)c1nc2ccc(Cl)cc2s1	-5%	-4%	-21	4%	8	?
COc1ccccc1NC(=O)c1cnc(SCC(=O)N2CCOCC2)n(C)c1=O	-24%	nt	nt	-19%	nt	nt
Cc1ccc(-n2nc3c(N4CCC(C(=O)NCc5ccc(C)o5)CC4)nnc(C)c3c2C)cc1	-27%	21µM*	-1	?	8	18µM*
CC(C)CC(N)c1csc(NC(=O)c2cc(C(C)(C)C)nn2Cc2ccccc2)n1 (configuration not stated)	11µM*	12µM*	-114*	?	nt	16µM*
Fc1cccc(Cl)c1Cn1nnc2c(NCc3ccccn3)ncnc21	-4%	-10%	-59*	-1%	-5	-15%
COC(=O)[C@@H](NC(=O)N1CCC(C)CC1)C(C)C	0.45µM*	19%	-10	4%	-13	12%
CC1CCN(C(=O)COC(=O)c2ccccc2NCCO)CC1	-2%	-3%	4	0%	nt	-2%
COc1ccc(Nc2nc(-c3cccs3)nc3ccccc23)cc1S(=O)(=O)N1CCOCC1	-37%	16µM*	-66*	?	10	?
COc1ccc(N2CC(C(=O)N3CCOCC3)CC2=O)cc1 (configuration not stated)	-3%	16%	1	-7%	-15	14%

Source: PubChem
